A short description of test [1]: P. berghei load reduction in hepatocytes – cell-based, HepG2, luciferase luminescence, HepG2 viability, primary screen (AID 624349; in the data active = parasite load remaining mostly below about 12%, no sharp cut-off; inactive = mostly above about 10%;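 note: 100% = mean of DMSO negative control wells on the same plate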). Particulars: P. berghei liver stage in HepG2, luciferase luminescence, concentration not given here; parasite load remaining: stronger effect = lower value; viability: measured here: HepG2 viability without parasites.
The nature of test [2]: signal quenchers or enhancers, Cy5 substrate/SSB – biochemical, NIH Clinical Collection, E. coli SSB, artefact control for HCV NS3 helicase inhibitor project (AID 743268; call rule not given here). Particulars: Cy5-oligo bound E. coli SSB, fluorescence interference.
The test system of test [3] is Hepatitis C virus NS3 helicase. The test can be described thus: blockers of NS3h binding to DNA – biochemical, fluorescence polarization, NIH Clinical Collection, primary screen (AID 743270; call rule not given here). The settings on record: NS3 helicase binding to Cy5-dT15 DNA, stronger effect = higher value, concentration not given here. For orientation: Polarisation of emitted light reports the rotation of a fluorescent probe.

For test [4], the target named is Single-stranded DNA-binding protein (Escherichia coli (strain K12)) (UniProt P0AGE0). The test can be described thus: SSB-ssDNA binding inhibitors – biochemical, fluorescence polarization, NIH Clinical Collection, counter-screen for HCV NS3 helicase inhibitor project (AID 743271; in the data active = inhibition above about 28%). Particulars: E. coli SSB-DNA binding, stronger effect = higher value, concentration not given here.

Test [5] in a line: compounds distorting NS3 helicase fluorescence signal – biochemical, NIH Clinical Collection, artefact control for HCV NS3 helicase inhibitor project (AID 743272; call rule not given here;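 note: HCV NS3 helicase with a Cy5 labelled single stranded DNA probe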). The settings on record: fluorescence interference counterscreen, HCV NS3 helicase assay; stronger effect = lower value. In general terms: The purpose of a counterscreen is to sort out artefacts and off-target activity.
A short description of test [6]: viability loss with induced miR-34 in A549 – imaging, A549 dox-inducible miR-34, nuclei and caspase counts, primary screen (AID 1347080;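 active = compounds whose cell count with miR-34 switched on is under 0.7 times the count with it off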). Particulars: A549 miR-34 inducible, Hoechst nuclei count, 48 h.
Test [7] in a line: galactose survival enhancers in mitochondrial complex I cybrids – cell-based, galactose medium, ATP luminescence, primary screen (AID 1645843;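 active = z-score of at least 1.8 in each of two replicates, scored against plate mean and spread of sample wells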;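 note: positive z means more ATP and so rescue of galactose-driven cybrid death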). The settings on record: complex I mutant cybrid cells, 72 h, stronger effect = higher value.
For a further test, the system named is F380Y. Put plainly: BK channel mutant inhibitors and activators – cell-based, U2OS BacMam, thallium flux, beta subunits, selectivity assay, profiling panel (AID 1259406).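 Note: initial slope of Thallos dye fluorescence rise after thallium is added; log ratio against the mean of 0.3% DMSO vehicle wells on the same plate.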 Particulars: U2OS BacMam BK variants, at 30 µM.
The subject of the next test is F380Y/beta1. Described as above. Particulars: U2OS BacMam BK variants, at 30 µM.
Another test has as its system F380Y/beta2Delta. The description is as above. Particulars: U2OS BacMam BK variants, at 30 µM.
The test system of the next test is F380Y/beta4. The test is described as above. Particulars: U2OS BacMam BK variants, at 30 µM.
In another test the test system is R275C. The description is as above. Particulars: U2OS BacMam BK variants, at 30 µM.
The next test relates to R275C/beta1. The test is described as above. Particulars: U2OS BacMam BK variants, at 30 µM.
Another test has as its system R275C/beta2Delta. The description is as above. Particulars: U2OS BacMam BK variants, at 30 µM.
Another test relates to R275C/beta4. The description is as above. Particulars: U2OS BacMam BK variants, at 30 µM.
In a further test the test system is R275C/Slo1WT/beta2. The test is described as above. Particulars: U2OS BacMam BK variants, at 30 µM.
In test [8] the test system is Neuropilin-2 / VEGF-C interaction (human). Put plainly: small molecules blocking Neuropilin-2/VEGF-C interaction – biochemical, microplate binding format, z-score (AID 743281; call rule not given here). Particulars: microplate NRP2/VEGF-C binding assay; stronger effect = lower value.
A short description of test [9]: modulation of C. elegans fzo-1 (AID 1259413; call rule not given here;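 note: fzo-1 mutant C. elegans worms in liquid wells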). The settings on record: C. elegans fzo-1 modulator screen, mean read-out; stronger effect = higher value.
Test [10] concerns the target Calcium-activated potassium channel subunit alpha-1 (Homo sapiens) + Leucine-rich repeat-containing protein 26 (Homo sapiens) (UniProt Q12791+Q2I0M4). Put plainly: BK channel mutant inhibitors and activators – cell-based, U2OS BacMam, thallium flux, beta subunits, selectivity assay, profiling panel (AID 1259406).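 Note: initial slope of Thallos dye fluorescence rise after thallium is added; log ratio against the mean of 0.3% DMSO vehicle wells on the same plate.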 Particulars: U2OS BacMam BK variants, F380Y/Slo1WT/gamma1, at 30 µM.

Where [11] appears, read: measured here: relative caspase fold change +Dox/-Dox.
[12] abbreviates: measured here: total cells with miR-34 induction, stronger effect = lower value.
Where [13] appears, read: measured here: total cells without miR-34 induction.
Where [14] appears, read: stronger effect = lower value, cell number ratio, induced over uninduced.

“And” between values parts separate entries of the source, which are not always exact repeats. Equal values may be shown once. More than one record can exist for a structure, and the calls need not agree. The source made the active and inactive calls.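 Rule for the calls, unless noted: active = thallium flux through the channel raised or lowered by more than 3 SD from vehicle-only wells, actives on both sides; inactive = the rest.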

Sequence of Calcium-activated potassium channel subunit alpha-1 (Homo sapiens) + Leucine-rich repeat-containing protein 26 (Homo sapiens) (Q2I0M4 whole entry, looked up, one chain of several): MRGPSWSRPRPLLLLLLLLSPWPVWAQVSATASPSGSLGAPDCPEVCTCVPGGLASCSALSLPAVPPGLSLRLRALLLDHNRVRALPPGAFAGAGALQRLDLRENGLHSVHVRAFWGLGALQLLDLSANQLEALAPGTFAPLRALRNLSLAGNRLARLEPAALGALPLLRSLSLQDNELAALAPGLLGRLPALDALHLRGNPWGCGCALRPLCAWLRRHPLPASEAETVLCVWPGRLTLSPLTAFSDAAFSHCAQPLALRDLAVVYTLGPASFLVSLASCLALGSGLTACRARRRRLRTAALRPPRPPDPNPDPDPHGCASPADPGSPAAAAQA

For the molecule `Clc1ccc(CON=C(Cn2ccnc2)c2ccc(Cl)cc2Cl)c(Cl)c1`, in test [1], the parasite load remaining was 2.5% (inactive). Besides, in test [1], the viability (as a rule, a read-out of living cells in per cent, often relative to untreated cells) is 54.6%. For the same molecule, the fluorescence ratio in test [2] is 0.95 (inactive); in test [5], 1 (inactive). Also, the figures for the inhibition in test [3] and in test [4] were 13.1% (inactive) and 7.6% (inactive), respectively. Besides, the fold change was 1.28 (inactive) in test [6] (stronger effect = lower value) and 0.637 in [6] (setting [11]). For the same molecule, the cell count in test [6] (setting [12]) worked out at 3280; in test [6] (setting [13]), 2560. Besides, the z-score in [7] was -1.88 (inactive). The log fold change Tl+ flux in the test with F380Y was -0.0332 (inactive); with F380Y/beta1, -0.00723 (inactive); in the test with F380Y/beta2Delta it was -0.00783 (inactive); in the test on F380Y/beta4, -0.00465 (inactive); in the test on R275C it was -0.0645 (inactive); in the test on R275C/beta1, 0.329 (active). For the same molecule, the log fold change Tl+ flux was -0.0303 (inactive) in the test on R275C/beta2Delta, 0.02 (inactive) in the test with R275C/beta4 and 0.0197 (inactive) in the test on R275C/Slo1WT/beta2.

For the molecule `COc1ccc2[nH]cc(C3=CCNCC3)c2c1`, the parasite load remaining in test [1] is 75.7% (inactive). The same molecule gave a viability in test [1] of 72.8%. The fluorescence ratio in test [2] is 0.58 (active); in test [5] it was 0.79 (active). The inhibition (usually the change of the read-out against control, counted positive when it falls) is -1.09% (inactive) in [3] and 5.91% (inactive) in test [4]. For the same molecule, the z-score is -1.09 (inactive) in test [8]; -1.57 (inactive) and -0.95 (inactive) in test [7]. In [9], the mean signal is 255 (inactive). Further, the fold change in test [6] (stronger effect = lower value) is 0.984 (inactive); in test [6] (setting [14]), 0.928 (inactive); in [6] (setting [11]), 1.1 and 0.779. The cell count in test [6] (setting [12]) was 6960 and 7660; in test [6] (setting [13]), 7080 and 8260. Also, the log fold change Tl+ flux in the test on F380Y is 0.0506 (inactive); in the test on F380Y/beta1 it was 0.0695 (inactive); in the test with F380Y/beta2Delta, 0.0281 (inactive); in the test on F380Y/beta4, 0.0777 (inactive); in [10] it was 0.0216 (inactive); with R275C it was -0.00261 (inactive). The log fold change Tl+ flux is 0.0891 (active) in the test on R275C/beta1, 0.0216 (inactive) in the test on R275C/beta2Delta, 0.0779 (inactive) in the test on R275C/beta4 and 0.242 (active) in the test on R275C/Slo1WT/beta2.

Consider `CN=C1CN(O)C(c2ccccc2)=c2cc(Cl)ccc2=N1`, for which the parasite load remaining in test [1] was 61% (inactive). For the same molecule, the viability in test [1] worked out at 68.2%. The fluorescence ratio in test [2] is 0.93 (inactive); in test [5], 0.94 (inactive). Moreover, the inhibition was -3.71% (inactive) in [3] and 1.97% (inactive) in test [4]. Also, the z-score in test [8] is 0.413 (inactive); in [7], 0.34 (inactive). For the same molecule, the mean signal in test [9] was 209 (inactive). The fold change in [6] (stronger effect = lower value) was 0.896 (inactive); in test [6] (setting [11]) it was 1.36. For the same molecule, the cell count in test [6] (setting [12]) worked out at 9820; in test [6] (setting [13]), 11000. For the same molecule, the log fold change Tl+ flux was 0.0582 (inactive) with F380Y; 0.0256 (inactive) in the test on F380Y/beta1; 0.0735 (inactive) in the test with F380Y/beta2Delta; 0.0618 (inactive) with F380Y/beta4; 0.00615 (inactive) in [10]; -0.0835 (inactive) with R275C. In addition, the log fold change Tl+ flux in the test with R275C/beta1 is 0.11 (active); in the test on R275C/beta2Delta, 0.0426 (inactive); with R275C/beta4, 0.0262 (inactive); with R275C/Slo1WT/beta2, -0.0229 (inactive).

In the case of `C[C@]12CC[C@H](O)CC1=CC[C@@H]1[C@@H]2CC[C@@]2(C)[C@H]1CC[C@]2(C)O`, the parasite load remaining in test [1] was 67.4% (inactive). The molecule also yielded a viability in test [1] of 70.8%. The fluorescence ratio in [2] is 1.04 (inactive); in test [5], 1.02 (inactive). Further, the inhibition was -1.19% (inactive) in test [3] and -4.72% (inactive) in test [4]. Besides, the log fold change Tl+ flux in the test on F380Y is 0.0283 (inactive); with F380Y/beta1 it was 0.0442 (inactive); in the test on F380Y/beta2Delta, 0.0164 (inactive); in the test on F380Y/beta4 it was 0.0285 (inactive); in test [10], 0.0157 (inactive); with R275C, 0.0183 (inactive). For the same molecule, the log fold change Tl+ flux with R275C/beta1 was 0.0261 (inactive); with R275C/beta2Delta it was -0.00697 (inactive); in the test on R275C/beta4, -0.00925 (inactive); in the test on R275C/Slo1WT/beta2, 0.057 (inactive).

On to `CCOC(=O)C1(c2ccccc2)CCN(CCC(C#N)(c2ccccc2)c2ccccc2)CC1`, for which, in [1], the parasite load remaining is 6.85% (inactive). For the same molecule, in test [1], the viability came out at 62%. The fluorescence ratio in test [2] was 0.99 (inactive); in test [5], 0.88 (inactive). Also, the inhibition was 1.98% (inactive) in test [3] and 4.52% (inactive) in [4]. Moreover, the figures for the z-score in test [8] and in test [7] were -0.718 (inactive) and -1.88 (inactive), respectively. Besides, the mean signal in test [9] was 215 (inactive). The fold change in test [6] (stronger effect = lower value) is 1.03 (inactive); in test [6] (setting [11]), 1.81. The cell count in test [6] (setting [12]) amounted to 4740; in [6] (setting [13]) it was 4590. Besides, the log fold change Tl+ flux is -0.0196 (inactive) with F380Y; -0.0124 (inactive) in the test with F380Y/beta1; -0.00205 (inactive) in the test with F380Y/beta2Delta; 0.0154 (inactive) in the test on F380Y/beta4; -0.0542 (inactive) in test [10]; 0.0145 (inactive) in the test on R275C. Besides, the log fold change Tl+ flux in the test on R275C/beta1 is -0.137 (active); in the test on R275C/beta2Delta, -0.169 (active); in the test with R275C/beta4, -0.00148 (inactive); with R275C/Slo1WT/beta2 it was 0.0218 (inactive).

`CCCCCCCCCOc1ccc2[nH]cc(CCN)c2c1`: the parasite load remaining in test [1] was 0.13% (inactive). In test [1], this molecule registered a viability of 3.42%. The fluorescence ratio was 0.97 (inactive) in test [2] and 0.61 (active) in test [5]. For the same molecule, the inhibition is -8.08% (inactive) in test [3] and 67.3% (active) in [4]. For the same molecule, the z-score is -2.82 (inactive) in test [8] and -1.44 (inactive) in test [7]. Further, the mean signal in [9] was 264 (inactive). Besides, the fold change in test [6] (stronger effect = lower value) is 0.664 (active); in test [6] (setting [11]), 1.96. Moreover, the cell count in [6] (setting [12]) came to 4000; in test [6] (setting [13]) it was 6020.

Take `CS(=O)(=O)Nc1ccc(Cc2noc(-c3ccc4[nH]cc(CCN)c4c3)n2)cc1`: the parasite load remaining in test [1] is 62% (inactive). Further, the viability in test [1] is 68.7%. In addition, the results for the fluorescence ratio in test [2] and in test [5] were 0.59 (active) and 0.8 (active), respectively. Moreover, the inhibition in [3] was 3.28% (inactive); in [4], 36.6% (active). Moreover, the z-score in [8] is 1.81 (inactive); in test [7], 0.895 (inactive) and 2.6 (active). In addition, the mean signal in test [9] was 254 (inactive). For the same molecule, the fold change in [6] (stronger effect = lower value) was 0.897 (inactive); in test [6] (setting [14]), 0.9 (inactive); in test [6] (setting [11]), 2.28 and 0.865. The cell count in [6] (setting [12]) was 9380 and 8560; in test [6] (setting [13]), 10500 and 9520. The log fold change Tl+ flux was -0.0227 (inactive) with F380Y; 0.0172 (inactive) with F380Y/beta1; -0.088 (inactive) with F380Y/beta2Delta; -0.0117 (inactive) in the test on F380Y/beta4; -0.0241 (inactive) in [10]; -0.054 (inactive) in the test on R275C. Also, the log fold change Tl+ flux in the test on R275C/beta1 is 0.0159 (inactive); in the test with R275C/beta2Delta, -0.0492 (inactive); in the test on R275C/beta4 it was 0.0477 (inactive); with R275C/Slo1WT/beta2 it was 0.0125 (inactive).
